High-throughput results: PubChem, The Scripps Research Institute Molecular Screening Center
This is one part of a sample in which hits are shown more often than they occur.
TTR transcr act = TTR transcription activators in neuroblastoma reporter cells, primary screen, cell-based, luminescence, SH-SY5Y, TTR promoter Gaussia luciferase; 100% = recombinant luciferase protein wells; AID 1117267, 2014; activation, % at 16.7 µM; actives 1.3% (n = 92,000);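 active = activation above the mean of all tested compounds plus 3 SD, cut at about 9.5% in these data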;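 note: cells exposed to compounds for one day before reading; 0% = median of all test compound wells on the plate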
HuH7 TTR inh = TTR promoter reporter inhibitors in hepatoma cells, counter-screen for TTR transcription activator project, cell-based, luminescence, HuH7 hepatoma; shares compounds with TTR transcr act; HuH7 TTR promoter-Gaussia luciferase reporter; inhibition, % at 16.7 µM; actives 4% (n = 1,100);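 active = average inhibition above the solvent-only control wells' mean plus 3 SD, cut at about 15% in these data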;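 note: 0% = cells with DMSO only and 100% = cells with inhibitor control FD; inhibitors lower well luminescence so higher value means more inhibition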
TTR up confirm = TTR transcription activators, retest, confirmation, cell-based, luminescence, SH-SY5Y, triplicate; activation, % at 16.7 µM; AID 1117280, 2014; shares compounds with TTR transcr act; 1,100 tested, under 10 active; SHSY5Y TTR promoter Gaussia luciferase; 100% = purified Lucia enzyme wells, no cells;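 active = mean activation above a set limit taken from the earlier primary screen, cut at about 11% in these data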;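 note: 0% = DMSO-treated cells and 100% = recombinant Lucia luciferase without cells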
Starred values were filed as active, the others as inactive.

SMILES	TTR transcr act	others
CCC(C)(C)C1CCc2[nH]nc(C(=O)NCc3ccc(OC)cc3)c2C1 (stereo not drawn)	1
COc1ccc(CNC(=O)C(OC(=O)c2ccco2)c2ccccc2F)cc1 (stereo not drawn)	-2
COC(=O)[C@]12C[C@H](CC(=O)N3CCCC3)C(=O)N(Cc3ccc(Cl)cc3Cl)C1=C[C@H](C(C)C)O[C@@H]2C1CC1	-1
O=C(NC1CC1)C1CCN(c2ccc(S(=O)(=O)N3CCOCC3)cc2Cl)CC1	-2
CC[C@@H]1Cc2[nH][nH]c(=O)c2[C@H](c2ccc(Cl)cc2)O1	-1
COc1cc(CNCc2ccccn2)ccc1OCc1ccccc1Cl	-1
O=C(NCc1ccncc1)c1nc(-c2cccs2)no1	7
CC(=O)Nc1cccc(NC(=O)c2ccccc2Cl)c1	0
Cc1cccc(CSc2nc3nc(C)cc(C)n3n2)c1	0
CC(NC(=O)C1CCC1)c1ccc2c(c1)OCO2 (stereo not drawn)	-2
COc1ccc(C2Nc3ccccc3C(=O)N2Cc2ccc(C)o2)cc1COc1c(C)cccc1C (stereo not drawn)	0
CCCCNC(=O)C[C@H]1C[C@@]2(C(=O)OC)C(=C[C@H](C(C)C)O[C@@H]2C2CC2)N(Cc2cccc3ccccc23)C1=O	-1
O=C(NCC1CC1)c1ccc(Nc2nc3ccc(Br)cc3[nH]2)cc1	34*	HuH7 TTR inh=1;TTR up confirm=-1
Brc1ccc(-c2noc3c2-c2nc(C4CCCCC4)sc2CC3)cc1	14*	HuH7 TTR inh=-4;TTR up confirm=0
COc1ccc(Cl)cc1NC(=O)c1cc(-c2ccccc2)on1	12*	HuH7 TTR inh=11;TTR up confirm=0
Cc1ccc(CCNC(=O)CN(C)S(=O)(=O)c2ccc3c(c2)c(=O)n(C)c(=O)n3C)cc1	0
CCOC(=O)C1=C[C@@H](C(C)(C)C)N(S(=O)(=O)c2ccc([N+](=O)[O-])cc2)[C@H]1c1ccccc1	-3
COc1ccc(CNC(=O)C2CCCN2S(=O)(=O)c2ccc(Cl)cc2)cc1 (stereo not drawn)	13*	HuH7 TTR inh=-12;TTR up confirm=0
Cc1cccc(CNS(=O)(=O)c2ccc(-c3ccc(=O)[nH]n3)s2)c1	0
O=C(NCc1nnc2c3ccccc3c(-c3ccccc3)nn12)c1ccccc1Cl	14*	HuH7 TTR inh=-6;TTR up confirm=0
CCOc1ccccc1-c1nc(C(N)=O)c2[nH]c(=O)n(-c3ccc(F)cc3)c2n1	1
Cn1c(NC(=O)Cc2cccs2)cc(=O)n(C)c1=O	2
FC(F)(F)c1cc(CNC2CCC23CCC(c2ccccc2)CC3)ccc1Cl (stereo not drawn)	-1
O=C(c1ccccc1)N1CCN(C(=S)NCCc2ccccc2)CC1	-1
CC(C)CCN1C(=O)COc2ccccc2C1c1nnnn1-c1ccc2c(c1)OCCO2 (stereo not drawn)	2
SMILES	TTR transcr act	others
O=C(c1ccoc1)N1CCN(c2cc(-c3ccco3)nc3cc(-c4ccco4)nn23)CC1	-2
CCOC(=O)N1CCC(N(CCN(C)C)C(=S)Nc2cc(Cl)ccc2C)CC1	-1
Nc1nc(Nc2ccccc2)nc(N2CCOCC2)c1[N+](=O)[O-]	1
COc1ccc(NC(=O)CSc2nc3c(c(=O)n2-c2ccc(F)cc2)SCC3)c(OC)c1	15*	HuH7 TTR inh=-10;TTR up confirm=0
CCCC(=O)N1CCCC1(C)C(=O)Nc1cc(C)ccc1C (stereo not drawn)	2
O=C(O)/C=C/C(=O)NC1CCCCCCCCCCC1	3
O=C(CSc1nnc(CNC(=O)c2ccccc2)o1)NCc1ccc2c(c1)OCO2	17*	HuH7 TTR inh=-16;TTR up confirm=0
COC(=O)c1cnn(-c2ccc(F)cc2F)c1/C=N/NC(=S)Nc1ccccc1	-1
COc1ccc2oc(=O)c(C(=O)Nc3ccccc3O)cc2c1	-3
CCCCn1c(SCC(=O)Nc2cc(C)on2)nc2cc(S(N)(=O)=O)ccc21	1
O=C(CCN1C(=O)COc2ccccc21)N1CCN(c2ccccn2)CC1	-1
O=C1CN(S(=O)(=O)c2cccc(Br)c2)CCN1	14*	HuH7 TTR inh=-10;TTR up confirm=0
COc1cc(-c2ccccc2)nc2ccccc12	0
CCCn1nnnc1NC(=O)COc1ccc(CC)cc1	2
O=C(NCCc1ccccc1)OCc1cn(Cc2cc(F)ccc2F)nn1	1
COc1ccc2cc(Br)ccc2c1CC(=O)NCCCN1CCOCC1	3
Cc1ccnc2nc(C(=O)Nc3ccc(N4CCOCC4)cc3)nn12	1
COc1ccc(-c2nc(SCC(=O)NC3CCCC3)c(-c3ccc(OC)cc3)[nH]2)cc1	-1
COc1ccc(OC)c(C2C(C(=O)O)c3ccccc3C(=O)N2C)c1 (stereo not drawn)	-2
O=C(NN1C(=O)C2CC=C(Cl)CC2C1=O)c1ccncc1 (stereo not drawn)	12*	HuH7 TTR inh=2;TTR up confirm=-1
COc1cc(O)c([C@@H](CC(=O)N2CC(C)CC(C)C2)c2ccc3c(c2)OCO3)c(OC)c1 (stereo partly drawn)	1
C[C@@H]1CCN(C2CC2)S(=O)(=O)c2ccc(N3CCC[C@@H]3CO)cc2O1	0
CC(=O)Nc1sc2c(c1-c1nc3ccccc3s1)CCOC2	-1
COc1ccc2cc(C(C)=O)c(=O)oc2c1	0
Cc1cc(C)c(NC(=O)CSc2cccc[n+]2[O-])c(C)c1	1
SMILES	TTR transcr act	others
Cc1ccc(C(=O)n2ccc3ccc(-c4ccc5ccn(Cc6ccccc6)c5c4)cc32)cc1	-1
CC(=O)OCC(O)C1(O)CCC2C3CCC4=CC(=O)CCC4(C)C3C(O)CC21C (stereo not drawn)	-1
CCOC(=O)N1CCN(C(=O)C[C@H]2C[C@@]3(C(=O)OC)C(=C[C@H](COCc4ccccc4)O[C@@H]3C)N(Cc3ccccc3)C2=O)CC1	1
O=S(Cc1cc(Sc2ccccc2)nc(-c2ccccc2)n1)c1ccccc1 (stereo not drawn)	12*	HuH7 TTR inh=12;TTR up confirm=-1
COCCN(C(=S)Nc1ccc(OC)c(Cl)c1)C1CCN(C(C)=O)CC1	0
CCCCCNC(=O)c1cc(S(=O)(=O)N2CCCCC2)ccc1F	11*	HuH7 TTR inh=-9;TTR up confirm=0
O=C(Nc1ccc(Cl)cc1Cl)OC1CCC12CCC(c1ccccc1)CC2 (stereo not drawn)	0
CC(=O)c1cccc(N2C(=NC(=O)CCc3ccccc3)SC3CS(=O)(=O)CC32)c1 (stereo not drawn)	0
C/C(NCCc1ccccc1)=C1/CCOC1=O	0
CCOC(=O)[C@]12CCCC=C1N(Cc1ccc(OC)cc1)C(=O)[C@@H]2CC(=O)NCCCCc1ccccc1	0
COC(=O)c1ccccc1NC(=O)c1nc2nc(C)cc(C(F)F)n2n1	9.8*	HuH7 TTR inh=-9;TTR up confirm=0
COc1ccc(CN2C(=O)[C@@](O)(c3cccn3C)c3cc(Br)ccc32)cc1	-2
CCOC(=O)[C@@]12CCC3=C1N(CCC3)C(=O)[C@H](CC(=O)NCc1cccs1)C2	0
O=c1[nH]cc(S(=O)(=O)Nc2ccc3c(c2)OCO3)c(=O)[nH]1	1
OCc1nc2ccccc2n1CC(O)Cn1ccc2ccccc21 (stereo not drawn)	-5
CC1=C(C(=O)OC(C)C)C(c2cccs2)N2C(=O)CCSC2=N1 (stereo not drawn)	-2
